Most compounds without a hit are left out; they make up all but 3.2% or so of the library.
IL-2 act: qHTS of IL-2 Activators | IL-2 activation reporter assay, cell-based qHTS; stimulated with anti-CD3/CD4/CD28 beads; in transgenic mouse T cells | activation, % (series mostly up to about 46 µM) | 360,000 tested, 0.065% active | AID 652025, 2013; in the data active means activation above about 50%; inconclusive means mostly about 30% to 49%; further: 0% is about no effect
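Readout is EGFP and DsRed signal by fluorescent plate cytometry after 18 h at 37 degrees C. Transgenic mouse T cells (750/well) received compound for 60 min before bead stimulation (anti-CD3, anti-CD4, anti-CD28); memory T cells served as non-tolerant control.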
Nrf2 inh: Nrf2 qHTS screen for inhibitors | 360,000 tested, 2.1% active | Potency, µM (top dose mostly 46 µM), without a hit: at the top dose activity change, negative = inhibition, actives largely listed as inhibitors | A549 ARE-Fluc reporter, luciferase luminescence, 18-24 h; further: potency means the concentration at half of the fitted maximal effect; on the % scale 0 is the no-effect control and ±100 the full control effect; nearly all actives have a fitted effect of over 60% in size
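Nrf2 activity is the BugLite luminescence, read 15 min after reagent at room temperature, following CellTiter-Fluor cytotoxicity readout (30 min, 37C). Compound titrations were applied for 18-24 h to 5000 A549 ARE_Fluc cells/well in 5% FBS OPTI-MEM.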
p53 reactivation: qHTS assay for re-activators of p53 using a Luc reporter; H1299 p53-A138V BP100-luciferase reporter, luminescence, 24 h; 320,000 tested, 0.063% active; Potency, µM (titrated, usually from 92.2 µM), for the others: top-dose activity change, positive = activation, most hits filed as activators; further: potency means the concentration at half of the fitted maximal effect; % of control where 0% means no effect; nearly all actives have a fitted effect of over 45% in size
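H1299 (p53-null), stable ts p53-A138V + BP100-Luc; 1000 cells/well, Opti-MEM/10% FBS; cpd 4 pt, 1:5; 24 h, 37 deg C, 5% CO2; detection reagent 10 min RT; luminescence.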
BRCA1 expr up: qHTS Assay to Identify Small Molecule Activators of BRCA1 Expression | AID 624202, 2012 | 380,000 tested, 1.1% active | Potency, µM (titrated, usually from 46.1 µM), without a hit: at the highest dose activation, hits mostly activators | MCF7-BRCA1-FFLuc reporter, luminescence, 48 h; response scale: scaled: vehicle 0%, 10 µM genistein 100%; further: potency means the concentration at half of the fitted maximal effect; nearly all actives have a fitted effect of over 80% in size
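MCF7 cells carrying a BRCA1-firefly luciferase reporter (2000 cells/well, phenol-red free MEM) were attached for 2 h at 37 °C, then given compounds for 48 h. Luminescence was read 15 min after luciferase reagent; activity normalized to genistein (10 microM) and DMSO.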
Nrf2 ARE act: qHTS of Nrf2 Activators; AREc32 ARE-luciferase reporter (MCF7-derived line), luminescence, 24 h; Potency, µM (series often up to 46.1 µM), inactives show at the highest dose activation, actives largely listed as activators; 410,000 tested, 0.31% active; AID 624171, 2012; further: potency means the concentration at half of the fitted maximal effect; % of control where 0% means no effect; nearly all actives have a fitted effect of over 65% in size
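Luciferase luminescence (Steady-Glo, 30 min at room temperature) served as the read-out of ARE activation in AREc32 cells treated with compounds for 24 hr at 37 deg C.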
A549 tox: Nrf2 qHTS screen for inhibitors: counterscreen for cytotoxicity | A549 ARE-Fluc cells, CellTiter-Fluor viability, 18-24 h | Potency, µM (doses to about 46 µM), for the others: top-dose activity change, negative = cytotoxicity, actives largely listed as inhibitors | 390,000 tested, 0.16% active | AID 504648, 2011; further: potency means the concentration at half of the fitted maximal effect; on the % scale 0 is the no-effect control and ±100 the full control effect
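A549 ARE-Fluc cells in 5% FBS OPTI-MEM, 5000 cells/well, rested 2 h then exposed to compounds in concentration-response for 18-24 h at 37 °C. Viability by CellTiter-Fluor fluorescence (Ex 405/Em 525) after 30 min; luciferase luminescence (BugLite, 15 min, RT) read afterwards.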
The depositor's hits bear a star; ? = inconclusive; nt = no result given; [ ] = another dose, or the depositor's remark. Unless noted, the call rests on the fitted dose curve; in most records, active means well fitted curve in the direction sought with a large enough effect; inconclusive means small, poorly fitted or top-dose-only effect, or another doubt; inactive means no such curve, though single readings can be large; an effect the other way counts as inactive or inconclusive.

SMILES	IL-2 act	Nrf2 inh	p53 reactivation	BRCA1 expr up	Nrf2 ARE act	A549 tox
CSCc1ccc(C(=O)Nc2cccc(C)c2C)cc1	-1	19%	?	11µM*	4%	1%
COc1ccc(C(CC(=O)NCc2ccco2)c2ccc(F)cc2)cc1 (centres undefined)	-1	1%	-19%	-2%[1.84 µM]	-1%	-18%
O=C(OCc1cccc(F)c1)c1ccc2c(c1)-c1ccccc1C2=O	-2	?	?	11µM*	1%	-16%
Cc1ccc2oc(-c3ccc(C)c(NC(=O)C(C)(C)Oc4ccc(Cl)cc4)c3)nc2c1	nt	?	nt	nt	9%	2%
Nc1c(C(=O)Nc2ccccc2)sc2nc(N3CCOCC3)c3c(c12)CCCC3	-4	nt	nt	13µM*	3%	nt
COc1ccc(CCNC(=O)Cc2c(C)c3cc(OC)c(OC)cc3oc2=O)cc1	nt	1%	nt	nt	0%	-7%
CCN(CC)c1ccc(Nc2nc(-c3cccnc3)cs2)cc1	-1	0%	12%	4µM*	-1%	1%
O=C(NCC1CCN(c2ccc(S(=O)(=O)N3CCOCC3)cc2)CC1)Nc1ccccc1F	-1	-29%	-7%	-31%	0%	-5%
CCC(=O)Nc1ccccc1-c1nc2ccccc2n(C(C)C(=O)Nc2cccc(Cl)c2C)c1=O (centres undefined)	nt	?	nt	nt	0%	7%
CCOc1ccc(S(=O)(=O)NCc2cccnc2)cc1NC(=O)c1ccccc1F	-3	-4%	-1%	-67%	-1%	-15%
S=C(NCCc1c[nH]c2ccccc12)NC1CCCCC1	0	16%	22%	11µM*	1%	-2%
Cc1cc(/C(N)=N/OC(=O)c2ccc(Cl)cc2)no1	3	?	14%	7.9µM*	-1%	1%
COc1ccc(C)cc1NC(=O)C(OC(=O)CNC(=O)c1ccccc1)c1ccccc1 (centres undefined)	nt	-1%	nt	nt	nt	-5%
COc1ccc(C(=O)Nc2ccccc2C(=O)OCc2cc(=O)n3nc(C4CC4)sc3n2)cc1	nt	nt	nt	nt	1%	1%
COc1ccc2cc(CCNC(=O)c3cc4ccccc4o3)c(=O)[nH]c2c1	-1	10µM*	-21%	-14%	0%	-11%
COc1cccc(C(=O)Nc2ccc3c(c2)CCCN3C(=O)c2cccs2)c1OC	-5	21µM*	2%	8%	4%	-11%
COc1ccc(-n2c(=O)c3ccccc3n(Cc3ccccc3C)c2=O)c(OC)c1	nt	-4%[9.27 µM]	nt	nt	1%	0%
N#CCC(=O)N/N=C\c1ccccc1OC/C=C/c1ccccc1	-1	22%	?	2.5µM*	4%	2%
COc1ccc(Cn2c(-c3ccc(C)cc3)c[n+]3ccccc23)cc1	-5	0.73µM*	5%	-74%	3%	-16%
CCOC(=O)N1CCN(C(=O)C2CCCN(S(=O)(=O)c3cc(C)ccc3OC)C2)CC1 (centres undefined)	-1	?	-3%	-41%	0%	-3%
O=C(c1ccc(N2CCCC2)c([N+](=O)[O-])c1)N1CCc2ccccc2C1	5	?	1%	2%	3%	-21%
CN(C(=O)c1nc(-c2cccc(F)c2)n2c1CCCCC2)c1ccccc1F	nt	?	nt	nt	4%	10%
CC1CCCC(C)N1C(=O)Cn1cc(/C=C2/C(=O)Nc3ccccc32)c2ccccc21 (centres undefined)	0	18µM*	3%	-66%	3%	16µM*
Cc1cccc(N2CCN(C(=O)c3ccc(NC(=O)CC4SC(N5CCCC5)=NC4=O)cc3)CC2)c1C (centres undefined)	0	?	-4%	-23%	4%	2%
Cc1ccc(S(=O)Cc2nc(-c3ccc(C(=O)NC(C)c4ccccc4)cc3)oc2C)cc1 (centres undefined)	nt	-6%	nt	nt	-1%	-4%
SMILES	IL-2 act	Nrf2 inh	p53 reactivation	BRCA1 expr up	Nrf2 ARE act	A549 tox
O=C1CCC(C(=O)Nc2cccc(S(=O)(=O)Nc3ccccc3F)c2)=NN1	-1	26µM*	-3%	-12%	2%	2%
CCOC(=O)c1sc(NC(=O)c2c(-c3ccccc3)c(-c3ccccc3)nn(C)c2=O)nc1C	nt	0%	nt	nt	4%	-13%
COc1ccc(/C(N)=N/OC(=O)c2ccc3c(c2)OCO3)cc1	1	?	19%	3.2µM*	8%	-4%
Cc1cccc(NC(=O)c2ccc(OC3CSC3)cc2)c1	0	?	?	11µM*	0%	-2%
COc1ccc(N(C(=O)c2cccc(C)c2)S(=O)(=O)c2ccc(C)cc2)cc1	nt	-5%	nt	nt	0%	7%
CC(C)(C)C(=O)NC(=S)NNC(=O)c1ccc(Cl)cc1Cl	2	8.2µM*	3%	-10%	0%	?
CCOC(=O)CSC1=C(C#N)C(c2ccc(C)s2)CC(=O)N1 (centres undefined)	-2	21µM*	2%	-84%	0%	?
C/C(=N\OCC(=O)NCC(F)(F)F)c1cc2ccccc2o1	1	16%	?	13µM*	2%	-6%
COc1ccc(N2CCN(c3oc(-c4ccccc4C)nc3S(=O)(=O)c3ccccc3)CC2)cc1	nt	10%	nt	nt	-1%	-1%
Cc1ccc2nc(NC(=O)CSCC(=O)OCC(=O)c3ccc(Br)cc3)sc2c1	0	18µM*	-4%	-99%	-3%	-4%
Cc1sc(NC(=O)Cc2ccc3c(c2)OCO3)nc1-c1ccc2c(c1)CCN2C(=O)c1cccc(F)c1	-1	7.3µM*	-5%	-20%	0%	11%
CCCS(=O)(=O)c1ncc(Cl)c(C(=O)N(Cc2ccccc2)Cc2ccco2)n1	nt	16µM*	nt	-74%	?	?
O=C1c2ccccc2C(=O)c2c1cccc2N1CCCC1	1	7%	3%	-7%	8%	?
N=c1nc2n(cc1F)C1OC(CO)C(O)C1O2 (centres undefined)	-2	0.13µM*	nt	-72%	0%	?
C#CCOCCOCCOCCNc1nc(N2CCN(C(=O)CCCCCCCCCCNC(=O)[C@H]([C@@H](C)CC)n3cc(CCCCN=C(N)N)nn3)CC2)nc(N2CCN(C(=O)CCCCCCCCCCNC(=O)[C@@H]([C@H](C)O)n3cc(C)nn3)CC2)n1	-1	23µM*	2%	-67%	-3%	?
C=CCC[C@H](Cc1ccc(F)cc1)C(=O)OC[C@@H](Cc1c[nH]c2ccccc12)NC(=O)[C@H](CC=C)CC(=O)N(CCO)Cc1ccccc1	-1	21µM*	4%	-70%	-2%	?
O=C(NCc1cccnc1)c1ccc(COc2ccc(Cl)cc2)cc1	0	23µM*	-8%	14%	3%	-7%
COc1c(C(=O)Nc2nnc(C3CC3)s2)csc1Cl	-2	?	14%	42%	8.9µM*	13%
Cc1ccc(/C=C/C(=O)NCc2cccs2)cc1	0	9%	?	?	4%	0%
CC1(C)CC(=O)C(C2C3=C(CC(C)(C)CC3=O)Oc3ccc4ccccc4c32)C(=O)C1 (centres undefined)	0	-1%	?	7.9µM*	2%	-19%
CCOC(=O)c1c(NC(=O)COc2ccc(Br)cc2)sc(C(C)=O)c1C	nt	nt	nt	nt	-1%	-2%
CCc1ccc2oc(-c3ccc(NC(=O)c4cccc(Cl)c4Cl)cc3)nc2c1	nt	8.2µM*	nt	nt	0%	-1%

Assay outcomes deposited in PubChem by National Center for Advancing Translational Sciences (NCATS).
